From PubChem BioAssay (NCATS)
Results filed as inconclusive are left out. The source made the active and inactive calls. Unless noted, the call rests on the fitted dose curve; in most records, active means well fitted curve in the direction sought with a large enough effect; inconclusive means small, poorly fitted or top-dose-only effect, or another doubt; inactive means no such curve, though single readings can be large; an effect the other way counts as inactive or inconclusive.

Legend:
[1] = Confirmation and Secondary Assay for Modulators of Hemoglobin Beta Chain Splicing at IVS2 654 locus (AID 910);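 further: HeLa cells stably carrying EGFP split by mutant beta-globin IVS2-654 intron; % of control where 0% means no effect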
Summary of the method: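 HeLa cells stably expressing EGFP interrupted by β-globin IVS2-654 intron, seeded overnight in Opti-MEM/2% FCS, then treated 2 days at 37 °C. Restored splicing read as total peak GFP intensity per well by laser scanning cytometry (488 nm excitation, 500–520 nm emission); 500 nM antisense PNA as control.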

[2] = Confirmation and Secondary Assay for Modulators of Hemoglobin Beta Chain Splicing at IVS2 705 locus (AID 930);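 further: HeLa cells stably expressing the EGFP-705 splicing reporter; GFP fluorescence per well restored by corrected splicing of the IVS2-705 intron in EGFP; % of control where 0% means no effect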
Summary of the method: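 Per-well GFP, captured at 1 x 8 µm resolution with 488 nm excitation, served as the read-out for HeLa EGFP-705 cells incubated 2 days with test compound versus DMSO.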

[3] = qHTS Assay for Lipid Storage Modulators (AID 1519; calls by dose curve); settings: Drosophila S3 cells, BODIPY lipid droplet/cell ratio, laser cytometry, cells loaded with oleic acid; for activity change, negative = inhibition: at 57.5 µM (top of the series)
Summary of the method: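 Cells seeded at 5,000 per well were treated with compounds over a concentration series and loaded with oleic acid (400 uM, as added). Lipid droplet fluorescence (488 nm excitation, 500-530 nm channel) was read by laser-scanning cytometry and normalized to 20 uM Triacsin C.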

[4] = target: Ubiquitin carboxyl-terminal hydrolase 1 (Homo sapiens) (UniProt O94782); test: Inhibitors of USP1/UAF1: Pilot qHTS (AID 504865);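 further: rhodamine fluorescence freed from ubiquitin-rhodamine substrate followed over time; top concentration of the series differs between compounds; on the % scale 0 is the no-effect control and ±100 the full control effect; nearly all actives have a fitted effect of over 35% in size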
Summary of the method: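 Enzyme-free wells gave the negative control, while test wells held 1nM USP1/UAF1 preincubated with compound for 15 min at room temperature. Ub-Rho at 150nM final started the reaction, and fluorescence at 480/540 nm was recorded kinetically.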

[5] = target: Cytochrome P450 2D6 (Homo sapiens) (UniProt P10635); test: Cytochrome P450 family 2 subfamily D member 6 (CYP2D6) small molecule antagonists: luciferase biochemical (cell-free) qHTS assay (AID 1645840; active means well fitted curve in the direction sought with a large enough effect in the repeat runs; an effect the other way counts as inactive or inconclusive; further: on the % scale 0 is the no-effect control and ±100 the full control effect; nearly all actives have a fitted effect of over 55% in size)
Chain of Cytochrome P450 2D6 (Homo sapiens) (P10635 whole entry, looked up): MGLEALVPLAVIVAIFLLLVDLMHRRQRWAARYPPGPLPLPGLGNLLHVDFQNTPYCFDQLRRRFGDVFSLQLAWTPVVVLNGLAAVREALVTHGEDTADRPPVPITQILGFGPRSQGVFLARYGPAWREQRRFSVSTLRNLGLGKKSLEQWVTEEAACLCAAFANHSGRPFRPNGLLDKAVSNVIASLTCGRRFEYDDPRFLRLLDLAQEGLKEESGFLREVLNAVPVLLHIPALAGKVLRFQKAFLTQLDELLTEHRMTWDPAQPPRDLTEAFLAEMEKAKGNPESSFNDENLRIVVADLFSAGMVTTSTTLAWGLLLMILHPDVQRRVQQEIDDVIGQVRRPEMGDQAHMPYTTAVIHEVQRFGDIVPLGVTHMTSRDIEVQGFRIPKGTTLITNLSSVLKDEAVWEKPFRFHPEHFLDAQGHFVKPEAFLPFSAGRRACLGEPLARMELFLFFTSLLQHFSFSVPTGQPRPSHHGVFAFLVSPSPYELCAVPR
Summary of the method: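 P450-Glo luminescent screen: recombinant CYP2D6 enzyme–proluciferin substrate mix preincubated with compound 10 min at room temperature, then NADPH regeneration added for 1 h at room temperature. Detection reagent added for 20 min; luciferin light read as relative luminescence units.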

[6] = target: Cytochrome P450 2C9 (Homo sapiens) (UniProt P11712); test: Cytochrome P450 family 2 subfamily C member 9 (CYP2C9) small molecule antagonists: luciferase biochemical (cell-free) qHTS assay (AID 1645842; active means well fitted curve in the direction sought with a large enough effect in the repeat runs; an effect the other way counts as inactive or inconclusive; further: on the % scale 0 is the no-effect control and ±100 the full control effect; nearly all actives have a fitted effect of over 55% in size)
Summary of the method: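 Luminescence, after 20 min with luciferin detection reagent, reflected CYP2C9 turnover during a 1 h NADPH-driven reaction at 37C. Enzyme-substrate mix contained 0.4% bovine serum albumin and was preincubated with compound 10 min at room temperature.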

[7] = target: Cytochrome P450 3A4 (Homo sapiens) (UniProt P08684); test: qHTS Assay for Activators of Cytochrome P450 3A4 (AID 885); further: nearly all actives have a fitted effect of over 65% in size
Chain of Cytochrome P450 3A4 (Homo sapiens) (P08684 whole entry, looked up): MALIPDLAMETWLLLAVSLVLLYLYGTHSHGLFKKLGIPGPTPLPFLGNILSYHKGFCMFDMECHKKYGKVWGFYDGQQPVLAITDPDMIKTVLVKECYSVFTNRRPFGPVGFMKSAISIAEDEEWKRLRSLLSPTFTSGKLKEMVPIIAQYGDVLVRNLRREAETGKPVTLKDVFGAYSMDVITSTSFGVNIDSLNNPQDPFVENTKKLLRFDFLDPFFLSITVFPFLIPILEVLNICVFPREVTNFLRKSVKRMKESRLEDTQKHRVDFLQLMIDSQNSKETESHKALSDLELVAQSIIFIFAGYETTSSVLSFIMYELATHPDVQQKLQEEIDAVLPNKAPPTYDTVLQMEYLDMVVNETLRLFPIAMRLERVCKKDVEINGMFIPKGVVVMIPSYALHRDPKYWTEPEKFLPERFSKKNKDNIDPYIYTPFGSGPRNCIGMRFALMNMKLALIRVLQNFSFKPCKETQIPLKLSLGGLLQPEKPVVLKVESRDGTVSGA
Summary of the method: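 Steps: enzyme/substrate mix dispensed; compound added, 10 min RT; NADPH regeneration solution added, 60 min RT; luciferin detection buffer stops reaction; 20 min later luminescence measured.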

[8] = Primary qHTS for small molecule stabilizers of the endoplasmic reticulum resident proteome: Secreted ER Calcium Modulated Protein (SERCaMP) assay (AID 1508630); further: on the % scale 0 is the no-effect control and ±100 the full control effect
Summary of the method: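 GLuc-SERCaMP-expressing SH-SY5Y cells, pretreated 16 h with compound, are challenged with thapsigargin to empty ER calcium stores; after 4 h, coelenterazine is added directly to the medium and luminescence is imaged.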

[9] = target: Cytochrome P450 3A4 (Homo sapiens) (UniProt P08684); test: qHTS Assay for Inhibitors and Substrates of Cytochrome P450 3A4 (AID 884); further: nearly all actives have a fitted effect of over 50% in size; further: potency means the concentration at half of the fitted maximal effect
Summary of the method: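 20 nM human CYP3A4 with 25 uM Luciferin-PPXE (at KM) in 200 mM KPO4, preincubated 10 min with compound; NADPH regeneration started a 60 min RT reaction. Luciferin detected by luminescence, normalized to 57 uM ketoconazole as full inhibition.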

[10] = target: Rap guanine nucleotide exchange factor 3 (Homo sapiens) (UniProt O95398); test: Confirmatory qHTS for antagonist of cAMP-regulated guanine nucleotide exchange factor 3 (EPAC1) (AID 1645880);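 further: plate controls were DMSO only for no effect and full effect of the ATA control for full effect; nearly all actives have a fitted effect of over 55% in size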
Chain of Rap guanine nucleotide exchange factor 3 (Homo sapiens) (O95398 whole entry, looked up): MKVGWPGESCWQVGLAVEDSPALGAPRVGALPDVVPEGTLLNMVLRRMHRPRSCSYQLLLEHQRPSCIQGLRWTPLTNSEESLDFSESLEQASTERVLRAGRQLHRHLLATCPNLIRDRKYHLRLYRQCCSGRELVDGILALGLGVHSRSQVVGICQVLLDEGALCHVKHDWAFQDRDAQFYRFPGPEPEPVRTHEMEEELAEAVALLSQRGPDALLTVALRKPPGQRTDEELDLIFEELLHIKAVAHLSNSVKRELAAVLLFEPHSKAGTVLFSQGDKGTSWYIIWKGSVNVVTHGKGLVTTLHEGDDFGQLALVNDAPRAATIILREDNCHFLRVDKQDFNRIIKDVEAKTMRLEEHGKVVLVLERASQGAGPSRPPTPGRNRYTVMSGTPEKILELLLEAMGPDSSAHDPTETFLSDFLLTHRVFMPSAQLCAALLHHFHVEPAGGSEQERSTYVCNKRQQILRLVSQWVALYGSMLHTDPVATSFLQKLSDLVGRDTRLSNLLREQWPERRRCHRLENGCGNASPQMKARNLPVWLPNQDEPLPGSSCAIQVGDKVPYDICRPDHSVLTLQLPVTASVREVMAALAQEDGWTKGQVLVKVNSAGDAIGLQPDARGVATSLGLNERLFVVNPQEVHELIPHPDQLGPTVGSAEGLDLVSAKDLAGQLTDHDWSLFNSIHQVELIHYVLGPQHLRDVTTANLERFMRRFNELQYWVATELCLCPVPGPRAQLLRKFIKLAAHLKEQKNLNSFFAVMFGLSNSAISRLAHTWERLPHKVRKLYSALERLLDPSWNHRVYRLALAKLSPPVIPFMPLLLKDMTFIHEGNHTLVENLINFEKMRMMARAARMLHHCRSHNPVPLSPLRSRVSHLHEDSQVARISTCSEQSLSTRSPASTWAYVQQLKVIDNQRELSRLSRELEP
Summary of the method: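 Nucleotide exchange uses 100 nM EPAC1, 250 nM RAP1B-BODIPY-GDP and 50 uM GDP, with compounds in a concentration-titration series. After 5 min at room temperature, fluorescence (480 nm ex/540 nm em) is read every 5 min for 30 min. Data are normalized to control ATA and DMSO.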

[11] = target: Rap guanine nucleotide exchange factor 3 (Homo sapiens) (UniProt O95398); test: Confirmatory qHTS for agonist of cAMP-regulated guanine nucleotide exchange factor 3 (EPAC1) (AID 1645881);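 further: EPAC1 catalysed release of BODIPY-GDP from Rap1B seen as fluorescence loss; 100% = effect of cAMP agonist control; nearly all actives have a fitted effect of over 75% in size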
[12] = target: Rap guanine nucleotide exchange factor 4 (Homo sapiens) (UniProt Q8WZA2); test: Confirmatory qHTS for agonist of cAMP-regulated guanine nucleotide exchange factor 4 (EPAC2) (AID 1645884);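 further: nucleotide exchange releases bodipy-GDP from Rap1 and this lowers its fluorescence; on the % scale 0 is the no-effect control and ±100 the full control effect; nearly all actives have a fitted effect of over 65% in size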
Chain of Rap guanine nucleotide exchange factor 4 (Homo sapiens) (Q8WZA2 whole entry, looked up): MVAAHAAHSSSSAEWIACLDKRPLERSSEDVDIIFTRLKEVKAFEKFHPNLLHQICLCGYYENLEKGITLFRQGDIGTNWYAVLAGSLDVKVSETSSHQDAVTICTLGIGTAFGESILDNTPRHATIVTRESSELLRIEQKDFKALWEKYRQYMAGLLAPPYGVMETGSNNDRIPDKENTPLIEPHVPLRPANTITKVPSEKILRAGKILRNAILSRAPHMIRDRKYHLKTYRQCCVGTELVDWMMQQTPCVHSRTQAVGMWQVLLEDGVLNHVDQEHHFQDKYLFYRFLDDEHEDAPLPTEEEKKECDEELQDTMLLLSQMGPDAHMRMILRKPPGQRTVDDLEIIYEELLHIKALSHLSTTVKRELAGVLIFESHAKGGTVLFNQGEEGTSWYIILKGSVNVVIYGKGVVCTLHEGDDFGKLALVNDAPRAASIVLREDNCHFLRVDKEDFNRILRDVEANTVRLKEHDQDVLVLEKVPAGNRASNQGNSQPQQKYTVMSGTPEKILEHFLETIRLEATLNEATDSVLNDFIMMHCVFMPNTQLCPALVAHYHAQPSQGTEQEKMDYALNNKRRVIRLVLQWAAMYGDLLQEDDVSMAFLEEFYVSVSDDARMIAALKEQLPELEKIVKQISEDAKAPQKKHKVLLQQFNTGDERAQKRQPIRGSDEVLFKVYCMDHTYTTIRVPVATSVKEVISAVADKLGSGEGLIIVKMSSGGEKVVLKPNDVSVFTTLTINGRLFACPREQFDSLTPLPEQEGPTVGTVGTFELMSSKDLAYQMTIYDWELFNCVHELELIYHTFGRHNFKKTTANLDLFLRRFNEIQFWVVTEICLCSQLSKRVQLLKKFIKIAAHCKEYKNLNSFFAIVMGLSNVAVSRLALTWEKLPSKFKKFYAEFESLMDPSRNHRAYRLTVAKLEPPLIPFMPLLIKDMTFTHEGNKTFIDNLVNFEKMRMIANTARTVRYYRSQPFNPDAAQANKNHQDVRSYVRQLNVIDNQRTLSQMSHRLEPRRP

[13] = target: Rap guanine nucleotide exchange factor 4 (Homo sapiens) (UniProt Q8WZA2); test: Confirmatory qHTS for antagonist of cAMP-regulated guanine nucleotide exchange factor 4 (EPAC2) (AID 1645885); further: on the % scale 0 is the no-effect control and ±100 the full control effect; nearly all actives have a fitted effect of over 25% in size
[14] = target: Rap guanine nucleotide exchange factor 3 (Homo sapiens) (UniProt O95398); test: Counterscreen qHTS for antagonist of cAMP-regulated guanine nucleotide exchange factor 3 (EPAC1) (AID 1645888);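 further: fluorescence loss as bound BODIPY-GDP is released from Rap1B; % of control where 0% means no effect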
Summary of the method: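 Rap1B–BODIPY-GDP (250 nM) with 50 uM GDP; compounds pin-transferred to 9.74 nM–152 uM final (activator) or from 7.32 nM upwards (inhibitor). Fluorescence Ex/Em 480/540 nm read at 5 and 30 min, then after adding cAMP or buffer, at room temperature.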

[15] = target: Cytochrome P450 1A2 (Homo sapiens) (UniProt P05177); test: p450-cyp1a2 (AID 410; calls by dose curve; further: potency means the concentration at half of the fitted maximal effect;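 on activity change, negative = inhibition: -100% = full effect of reference inhibitor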)
Chain of Cytochrome P450 1A2 (Homo sapiens) (P05177 whole entry, looked up): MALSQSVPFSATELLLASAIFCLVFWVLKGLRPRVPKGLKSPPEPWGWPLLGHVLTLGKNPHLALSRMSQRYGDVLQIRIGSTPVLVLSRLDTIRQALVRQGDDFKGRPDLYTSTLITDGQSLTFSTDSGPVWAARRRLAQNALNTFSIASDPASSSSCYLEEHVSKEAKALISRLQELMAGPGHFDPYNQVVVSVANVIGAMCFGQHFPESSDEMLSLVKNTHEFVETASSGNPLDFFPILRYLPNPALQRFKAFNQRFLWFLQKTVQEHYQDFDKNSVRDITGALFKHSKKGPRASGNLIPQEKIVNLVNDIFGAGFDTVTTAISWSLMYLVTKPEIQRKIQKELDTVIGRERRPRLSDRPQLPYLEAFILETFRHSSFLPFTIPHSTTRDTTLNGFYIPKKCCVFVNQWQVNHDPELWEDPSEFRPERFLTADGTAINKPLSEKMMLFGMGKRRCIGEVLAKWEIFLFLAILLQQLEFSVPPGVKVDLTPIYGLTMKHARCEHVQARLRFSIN
Summary of the method: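 Inhibition was calculated relative to 57 uM furafylline (full inhibition). The reaction used human CYP1A2 at 20nM with Luciferin-ME at its Km, 100uM, driven by an NADPH-regenerating system for 60 min at room temperature.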

[16] = target: Glucocorticoid receptor (Homo sapiens) (UniProt P04150); test: GR-GFP Redistribution (AID 450;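 active means compounds whose dose series gives a full or clear partial fitted curve of increased nuclear translocation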; further: potency means the concentration at half of the fitted maximal effect); settings: U2OS GR-GFP nuclear translocation, laser cytometry, 2 h
Chain of Glucocorticoid receptor (Homo sapiens) (P04150 whole entry, looked up, the tested form may be a part): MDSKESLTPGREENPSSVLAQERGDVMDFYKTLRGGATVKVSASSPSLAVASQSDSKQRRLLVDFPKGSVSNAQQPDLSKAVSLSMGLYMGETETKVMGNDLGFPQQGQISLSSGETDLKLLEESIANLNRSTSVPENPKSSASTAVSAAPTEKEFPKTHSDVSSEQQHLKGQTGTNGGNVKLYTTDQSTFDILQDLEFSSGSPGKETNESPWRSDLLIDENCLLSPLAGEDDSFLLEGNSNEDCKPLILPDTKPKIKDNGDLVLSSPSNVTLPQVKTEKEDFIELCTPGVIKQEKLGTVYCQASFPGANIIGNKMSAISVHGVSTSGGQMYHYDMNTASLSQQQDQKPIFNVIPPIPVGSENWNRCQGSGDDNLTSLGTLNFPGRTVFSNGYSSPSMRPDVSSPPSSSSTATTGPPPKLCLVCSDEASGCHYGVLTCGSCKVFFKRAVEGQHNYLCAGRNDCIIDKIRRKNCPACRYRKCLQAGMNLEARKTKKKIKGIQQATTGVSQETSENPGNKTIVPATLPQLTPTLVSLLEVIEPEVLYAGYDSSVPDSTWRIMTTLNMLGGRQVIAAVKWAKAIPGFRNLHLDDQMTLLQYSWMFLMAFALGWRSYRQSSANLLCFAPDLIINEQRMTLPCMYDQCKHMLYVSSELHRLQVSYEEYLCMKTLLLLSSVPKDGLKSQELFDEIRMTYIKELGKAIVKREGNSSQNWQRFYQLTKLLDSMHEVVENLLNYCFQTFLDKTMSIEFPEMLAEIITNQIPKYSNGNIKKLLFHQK

[17] = target: Glucocorticoid receptor (Homo sapiens) (UniProt P04150); test: GR-EFC Redistribution (AID 451; calls by dose curve; further: potency means the concentration at half of the fitted maximal effect); settings: CHO-K1 GR-EFC translocation, beta-gal luminescence, 2 h
Summary of the method: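 CHO-K1 cells expressing nuclear EA and GR-ED fragments of b-gal; compounds titrated up to 46 uM final, 2 h at 37 C. GR nuclear translocation read as complemented b-gal luminescence after 1 h RT detection.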

[18] = target: Mitogen-activated protein kinase 10 (Mus musculus) (UniProt Q61831); test: JNK3 AlphaScreen Assay (AID 530; active means well fitted curve in either direction with a large enough effect, not every such curve was filed as active;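 further: kinase came from lysate of stimulated human HepG2 cells; signal reports phosphorylation of biotinylated GST-cJun 1-79 at Ser73 with 10 µM ATP; on the % scale 0 is the no-effect control and ±100 the full control effect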)
Summary of the method: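 qHTS format: compounds tested as titrations against IL-1beta/TNF-alpha-activated HepG2 lysate JNK3 with biotin-GST-cJun substrate and 10 uM ATP at room temperature. Loss of anti-phospho-cJun AlphaScreen signal indicates inhibition.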

[19] = target: DNA dC->dU-editing enzyme APOBEC-3G (Homo sapiens) (UniProt Q9HC16); test: qHTS for inhibitors of Vif-A3G interactions: Validation (AID 588379); further: 0% is about no effect
Chain of DNA dC->dU-editing enzyme APOBEC-3G (Homo sapiens) (Q9HC16 whole entry, looked up): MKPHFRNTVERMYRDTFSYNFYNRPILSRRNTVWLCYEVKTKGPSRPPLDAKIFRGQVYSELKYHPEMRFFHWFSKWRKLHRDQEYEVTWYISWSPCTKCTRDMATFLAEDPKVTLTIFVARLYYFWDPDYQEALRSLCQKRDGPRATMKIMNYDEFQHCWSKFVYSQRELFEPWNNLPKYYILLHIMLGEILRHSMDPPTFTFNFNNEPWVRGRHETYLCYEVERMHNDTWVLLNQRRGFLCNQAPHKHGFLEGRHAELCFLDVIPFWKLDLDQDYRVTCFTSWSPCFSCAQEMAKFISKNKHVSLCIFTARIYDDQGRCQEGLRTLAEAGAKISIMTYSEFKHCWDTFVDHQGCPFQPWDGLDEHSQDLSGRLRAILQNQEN
Summary of the method: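 HeLa cells stably expressing Vif and A3G-eYFP, 700 cells/well, incubated overnight at 37 deg C, then exposed to compound overnight at 37 deg C. Inhibition of Vif-mediated degradation read as increased yellow fluorescence (Ex 488/Em 500-530) by laser-scanning cytometry.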

[20] = target: Cytochrome P450 2D6 (Homo sapiens) (UniProt P10635); test: qHTS Assay for Inhibitors and Substrates of Cytochrome P450 2D6 (AID 891); further: potency means the concentration at half of the fitted maximal effect; nearly all actives have a fitted effect of over 60% in size
Summary of the method: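 Human CYP2D6 (5 nM) with 30 uM Luciferin-ME EGE (at Km) in 100 mM KPO4, compound preincubated 10 min, then NADPH regeneration system for 60 min at room temperature. Luciferin read by luminescence; normalized to 1.43 uM quinidine.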

[21] = target: 3',5'-cyclic-AMP phosphodiesterase 4B (Homo sapiens) (UniProt Q07343); test: qHTS Assay for Inhibitors of PDE-IV (AID 607; active means well fitted activation curve with a large enough effect in the main read-out, with a control signal flat, not every such curve was filed as active; further: % of control where 0% means no effect)
Summary of the method: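 The readout is membrane depolarisation from a cAMP-sensing CNG channel, detected with a potential dye at ex 535/em 590. Cells were HEK293-derived (endogenous PDE-IV) at 1000 cells/well, titrated up to 22.9 uM final.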

[22] = target: Cytochrome P450 2C9 (Homo sapiens) (UniProt P11712); test: qHTS Assay for Inhibitors and Substrates of Cytochrome P450 2C9 (AID 883); further: on the % scale 0 is the no-effect control and ±100 the full control effect; nearly all actives have a fitted effect of over 60% in size
Summary of the method: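 10nM CYP2C9 + 100uM Luciferin-H (=KM), 25mM KPO4; cpd 10 min 37C; NADPH regen, 60 min 37C; stop/detect with P450 Glo-Buffer 20 min; luminescence. Norm. to 57uM sulphaphenazole as full inhibition.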

[23] = target: Cytochrome P450 2C19 (Homo sapiens) (UniProt P33261); test: qHTS Assay for Inhibitors and Substrates of Cytochrome P450 2C19 (AID 899); further: potency means the concentration at half of the fitted maximal effect; nearly all actives have a fitted effect of over 60% in size
Summary of the method: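 Luminescent read-out of luciferin formed from Luciferin-H EGE (10uM, equal to KM). Enzyme 5nM in 50mM KPO4; compound added, 10 min at 37C, then NADPH regenerating system for 60 min at 37C. Full inhibition defined by 57uM ketoconazole.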

[24] = AP1 Signaling Pathway (AID 357; active means well fitted curve in either direction with a large enough effect, not every such curve was filed as active;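 further: ME-180 reporter cells stimulated with EGF at its EC50 level; on the % scale 0 is the no-effect control and ±100 the full control effect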); settings: ME-180 AP-1-bla reporter, EGF-induced, beta-lactamase ratio, 5 h; at 7.69 µM (top of the series) unless noted
Summary of the method: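 In this screen, ME-180 cells in Opti-MEM with 0.5% dialyzed FBS received EC50 EGF and compound titrations for 5 h. AP-1 reporter beta-lactamase was detected via CCF4 ratio, giving AC50 for positive and negative modulators.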

[25] = Stat Signaling Pathway (AID 446; active means well fitted curve in either direction with a large enough effect, not every such curve was filed as active;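 further: ME-180 cervical cancer cells given 40 pM IL-6 alongside compound; SIE-controlled beta-lactamase reporter measured as 460/530 nm FRET emission ratio; on the % scale 0 is the no-effect control and ±100 the full control effect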); settings: ME-180 SIE beta-lactamase reporter, IL-6 stimulated, 5 h; at 7.69 µM (top of the series) unless noted
Summary of the method: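 Screening format detects activators and inhibitors alike: ME-180 SIE-bla cells stimulated at 40 pM IL-6 for 5 hrs with compound, then dual-emission beta-lactamase read at 405 nm excitation.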

[26] = measured here: cell count channel max response
[27] = measured here: lipid channel max response

COC(=O)c1c(C)cc(OC(=O)c2c(C)cc(O)c(C=O)c2O)c(C)c1O
-19%: max response [3, 27]
-15.4%: max response [3, 26]
inactive: Potency [1] | outcome [2] | activity change, negative = inhibition [3] -6.06% | Potency [4] | Potency [5] | Potency [6]

C=CCNC(=O)c1cc([N+](=O)[O-])cc2c(=O)[nH]c(Nc3ccc(Cl)c(Cl)c3)nc12
inactive: Potency [7] | outcome [8]

C=CCc1ccc(OC(=O)c2ccccc2)c(OC)c1
active: Potency [9] 5.01 µM
5.85%: max response [3, 26]
15.6%: max response [3, 27]
inactive: Potency [7] | outcome [2] | activity change, negative = inhibition [3] 6.62% | Potency [10] | Potency [11] | Potency [12] | activity change, negative = inhibition [13] -4.91% [at 12.7 µM] | activity change, negative = inhibition [14] -3.32% [at 30.8 µM]

CN=C1N[C@H](c2ccccc2)N(c2ccccc2)S1
active: Potency [15] 1.26 µM
inactive: Potency [16] > 46 µM | Potency [17] > 46 µM | Potency [18] | Potency [7] | Potency [4] | outcome [19] | outcome [8]

CCCNC(=O)N1N=C(c2ccc(N)cc2)c2cc3c(cc2[C@H]1C)OCO3
inactive: Potency [16] > 46 µM | Potency [17] > 46 µM | Potency [7] | outcome [19] | outcome [8]
active: Potency [15] 3.98 µM | Potency [9] 1.26 µM

Cc1cc(C)c(S(=O)(=O)Nc2ccccc2C(F)(F)F)c(C)c1
inactive: Potency [16] > 46 µM | Potency [17] > 46 µM | Potency [7] | outcome [19] | outcome [8]
active: Potency [15] 31.6 µM | Potency [9] 2.51 µM | Potency [20] 6.31 µM

COc1cc2c(cc1OC)C(=O)Cc1ccc3c(c1CN(C)CC2)OCO3
inactive: Potency [15] | Potency [16] > 46 µM | Potency [17] > 46 µM | Potency [18] | Potency [21] | Potency [22] | Potency [9] | outcome [19] | outcome [8]
active: Potency [20] 0.0251 µM | Potency [23] 10 µM

CC(C)(C)c1cc(C(=O)/C=C/c2ccc(C(=O)O)cc2)cc(C(C)(C)C)c1
active: Potency [9] 20 µM
inactive: Potency [7] | outcome [8]

O=C(c1ccncc1)N1CCC[C@@]2(CCN(Cc3cc(C(F)(F)F)cc(C(F)(F)F)c3)C2)C1
inactive: activity change, negative = inhibition [24] 8.67% | activity, negative = inhibition [25] -0.599% | Potency [18] | Potency [21] | outcome [8]
